# Records with an inconclusive call do not appear. Entries that show only a call come without a potency. Calls of active or inactive are those of the source. Unless noted, the call rests on the fitted dose curve; in most records, active means well fitted curve in the direction sought with a large enough effect in the repeat runs; inconclusive means weak or mixed curves; inactive means no such curve, though single readings can be large; an effect the other way counts as inactive or inconclusive.
# What was measured:
# [1] = qHTS assay to identify small molecule agonists of the RXR signaling pathway - cell viability counter screen (AID 1159529); further: nearly all actives have a fitted effect of over 50% in size; further: potency means the concentration at half of the fitted maximal effect
# Summary of the method: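 Same-well viability check after the LiveBLAzer FRET read: CellTiter-Glo added, luminescence measured after 30 min at room temperature. Reporter HEK 293T cells had been treated with compounds for 16 hr following a 5 hr preincubation.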
# [2] = qHTS assay to identify small molecule antagonists of the retinoid acid receptor (RAR) signaling pathway - cell viability counter screen (AID 1159551); further: nearly all actives have a fitted effect of over 35% in size
# Summary of the method: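 Cells (C3RL4) are plated, incubated overnight, dosed with compound in DMSO, then given retinol at 1 uM final. After 6 h at 37 C, CellTiter-Glo is added and luminescence read following 30 min at room temperature.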
# [3] = target: Nuclear receptor subfamily 1 group I member 3 (Homo sapiens) (UniProt Q14994); assay: qHTS assay to identify small molecule agonists of the constitutive androstane receptor (CAR) signaling pathway (AID 1224839); further: nearly all actives have a fitted effect of over 15% in size; further: potency means the concentration at half of the fitted maximal effect
# Sequence of Nuclear receptor subfamily 1 group I member 3 (Homo sapiens) (Q14994 whole entry, looked up): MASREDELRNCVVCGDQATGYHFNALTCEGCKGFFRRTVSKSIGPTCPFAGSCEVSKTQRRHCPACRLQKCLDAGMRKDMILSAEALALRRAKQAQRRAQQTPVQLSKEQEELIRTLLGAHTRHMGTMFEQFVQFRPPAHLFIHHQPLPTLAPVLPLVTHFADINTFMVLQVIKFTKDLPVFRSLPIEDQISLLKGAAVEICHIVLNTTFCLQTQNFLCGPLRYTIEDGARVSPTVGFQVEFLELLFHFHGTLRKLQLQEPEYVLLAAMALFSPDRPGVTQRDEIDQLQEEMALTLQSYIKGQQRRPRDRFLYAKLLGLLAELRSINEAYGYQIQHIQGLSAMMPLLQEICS
# Summary of the method: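 In this screen, CAR-driven CYP2B6 promoter activity is measured by luminescence in HepG2-CYP2B6-hCAR cells after 24 h with test compounds and 0.75 uM PK11195 (final concentration).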
# [4] = qHTS RealTime-Glo MT Cell Viability Assay in HepG2 cells - 8 hour (AID 1224873); further: nearly all actives have a fitted effect of over 55% in size
# Summary of the method: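 HepG2 cells (600/well) mixed with RealTime-Glo MT reagent, settled 5 h at 37 C/5% CO2 before compound addition. Nonlytic NanoLuc luminescence from viable-cell prosubstrate reduction read repeatedly during 40 h treatment at 37 C.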
# [5] = qHTS assay to identify small molecule agonists of the androgen receptor (AR) signaling pathway in the presence of an antagonist - cell viability counter screen (AID 1259379); further: nearly all actives have a fitted effect of over 25% in size; further: potency means the concentration at half of the fitted maximal effect
# Summary of the method: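 Cytotoxicity is assessed by CellTiter-Fluor in MDA-kb2 cells carrying an MMTV-driven luciferase reporter. Cells receive 3.0uM nilutamide plus compounds at 15 concentrations and incubate 16 hr at 37C without CO2 before fluorescence reading.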
# [6] = qHTS assay to identify small molecule antagonists of the estrogen receptor beta (ER-beta) signaling pathway - cell viability counter screen (AID 1259382); further: nearly all actives have a fitted effect of over 55% in size; further: potency means the concentration at half of the fitted maximal effect
# Summary of the method: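 Cytotoxicity counter screen multiplexed with the beta-lactamase antagonist assay: GripTite HEK293T ER-beta-bla cells were treated 16 hr with test chemicals in the presence of 1nM 17-beta-estradiol, and viability was measured by CellTiter-Glo.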
# [7] = target: Thyrotropin-releasing hormone receptor (Homo sapiens) (UniProt P34981); assay: qHTS assay to identify small molecule agonists of the thyrotropin-releasing hormone receptor (TRHR) signaling pathway (AID 1346891; calls by dose curve;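 further: HEK293 cells expressing TRHR with calcium dye readout; series mostly up to about 58 µM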)
# Sequence of Thyrotropin-releasing hormone receptor (Homo sapiens) (P34981 whole entry, looked up): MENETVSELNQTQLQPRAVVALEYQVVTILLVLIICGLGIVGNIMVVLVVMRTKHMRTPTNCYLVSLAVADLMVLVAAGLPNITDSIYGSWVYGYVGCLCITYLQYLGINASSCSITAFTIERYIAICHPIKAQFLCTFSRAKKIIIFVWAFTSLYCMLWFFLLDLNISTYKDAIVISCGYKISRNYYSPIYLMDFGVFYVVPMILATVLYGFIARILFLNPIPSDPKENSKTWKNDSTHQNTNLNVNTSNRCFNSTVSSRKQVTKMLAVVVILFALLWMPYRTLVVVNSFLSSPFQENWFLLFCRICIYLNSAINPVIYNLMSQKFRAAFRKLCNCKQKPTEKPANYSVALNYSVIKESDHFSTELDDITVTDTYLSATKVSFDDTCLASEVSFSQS
# Summary of the method: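 Overnight-plated (18 h, 37 °C, 5% CO2) TRHR-Hek293 cells; 2 h calcium dye at 37 °C; compound in DMSO; 3-min kinetic fluorescence read.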
# [8] = Caspase-3/7 induction in CHO-K1 cells by small molecules, qHTS cell viability counter screen (AID 1346979); further: nearly all actives have a fitted effect of over 35% in size; further: potency means the concentration at half of the fitted maximal effect
# Summary of the method: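 Multiplexed with Caspase-Glo 3/7 in CHO-K1 cells, this counter screen added CellTiter-Fluor after 16hr of compound exposure and recorded fluorescence 1hr later.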
# [9] = target: Nuclear receptor subfamily 1 group I member 2 (Homo sapiens) (UniProt O75469); assay: Human pregnane X receptor (PXR) small molecule agonists, qHTS assay (AID 1346982); further: potency means the concentration at half of the fitted maximal effect; nearly all actives have a fitted effect of over 35% in size
# Sequence of Nuclear receptor subfamily 1 group I member 2 (Homo sapiens) (O75469 whole entry, looked up): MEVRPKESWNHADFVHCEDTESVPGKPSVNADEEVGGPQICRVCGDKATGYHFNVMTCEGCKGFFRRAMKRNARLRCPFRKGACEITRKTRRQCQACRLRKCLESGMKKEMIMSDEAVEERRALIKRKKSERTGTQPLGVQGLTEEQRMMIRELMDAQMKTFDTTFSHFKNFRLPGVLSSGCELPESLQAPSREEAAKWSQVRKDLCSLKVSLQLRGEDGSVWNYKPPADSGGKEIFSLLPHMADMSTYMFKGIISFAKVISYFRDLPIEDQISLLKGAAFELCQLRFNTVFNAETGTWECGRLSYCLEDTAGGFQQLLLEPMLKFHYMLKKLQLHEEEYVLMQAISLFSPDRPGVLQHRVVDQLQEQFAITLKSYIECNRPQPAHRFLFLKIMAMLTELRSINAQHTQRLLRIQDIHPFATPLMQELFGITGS
# Summary of the method: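 Cells: HepG2 stably carrying PXR-Luc. Medium held 5% charcoal-stripped FBS. Compounds in DMSO added after 5 hr plating, incubated 24 hr, then luminescence quantified with ONE-Glo.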
# [10] = qHTS assay to test for compound auto fluorescence at 590 nm (red) in HepG2 cells (AID 720674)
# Summary of the method: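 HepG2 cells, 2,000 per well in MEM with 10% FBS, attached overnight at 37 C, then got 23 nL compound or DMSO. After 1 hr at 37 C, 5% CO2, red fluorescence was read at 540/590 nm against Rose Bengal sodium as reference.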
# [11] = qHTS assay to test for compound auto fluorescence at 460 nm (blue) in HEK293 cells (AID 720678)
# Summary of the method: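 Blue read-out at excitation 405 nm and emission 460 nm follows overnight compound exposure of HEK293 cells at 37C in 5% CO2. Activity is given as auto fluorescence equivalency to triamterene.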
# [12] = qHTS assay to test for compound auto fluorescence at 535 nm (green) in HEK293 cell free culture (AID 720682)
# Summary of the method: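 Measurement is a direct plate read of green fluorescence (485 nm in, 535 nm out) after compound addition to serum-supplemented DMEM lacking cells, with fluorescein used to express intensities.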
# [13] = qHTS assay to test for compound auto fluorescence at 460 nm (blue) in HepG2 cells (AID 720687)
# Summary of the method: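 HepG2 cells in MEM with 10% FBS, attached overnight at 37 C, were exposed to compound or DMSO for 1 hr at 37 C, 5% CO2. Blue fluorescence was read at 405/460 nm, with triamterene as reference fluorophore.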
# [14] = qHTS assay for identifying genotoxic compounds that show differential cytotoxicity against isogenic chicken DT40 cell lines with known DNA damage response pathways - Rad54/Ku70 mutant cell line (AID 743015); further: nearly all actives have a fitted effect of over 60% in size; further: potency means the concentration at half of the fitted maximal effect
# [15] = target: Aryl hydrocarbon receptor (Homo sapiens) (UniProt P35869); assay: qHTS assay to identify small molecule that activate the aryl hydrocarbon receptor (AhR) signaling pathway (AID 743085);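 further: HG2L7.5c1 human HepG2 liver cells with stably integrated DRE-driven firefly reporter; series mostly up to about 70 µM; nearly all actives have a fitted effect of over 15% in size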
# Sequence of Aryl hydrocarbon receptor (Homo sapiens) (P35869 whole entry, looked up): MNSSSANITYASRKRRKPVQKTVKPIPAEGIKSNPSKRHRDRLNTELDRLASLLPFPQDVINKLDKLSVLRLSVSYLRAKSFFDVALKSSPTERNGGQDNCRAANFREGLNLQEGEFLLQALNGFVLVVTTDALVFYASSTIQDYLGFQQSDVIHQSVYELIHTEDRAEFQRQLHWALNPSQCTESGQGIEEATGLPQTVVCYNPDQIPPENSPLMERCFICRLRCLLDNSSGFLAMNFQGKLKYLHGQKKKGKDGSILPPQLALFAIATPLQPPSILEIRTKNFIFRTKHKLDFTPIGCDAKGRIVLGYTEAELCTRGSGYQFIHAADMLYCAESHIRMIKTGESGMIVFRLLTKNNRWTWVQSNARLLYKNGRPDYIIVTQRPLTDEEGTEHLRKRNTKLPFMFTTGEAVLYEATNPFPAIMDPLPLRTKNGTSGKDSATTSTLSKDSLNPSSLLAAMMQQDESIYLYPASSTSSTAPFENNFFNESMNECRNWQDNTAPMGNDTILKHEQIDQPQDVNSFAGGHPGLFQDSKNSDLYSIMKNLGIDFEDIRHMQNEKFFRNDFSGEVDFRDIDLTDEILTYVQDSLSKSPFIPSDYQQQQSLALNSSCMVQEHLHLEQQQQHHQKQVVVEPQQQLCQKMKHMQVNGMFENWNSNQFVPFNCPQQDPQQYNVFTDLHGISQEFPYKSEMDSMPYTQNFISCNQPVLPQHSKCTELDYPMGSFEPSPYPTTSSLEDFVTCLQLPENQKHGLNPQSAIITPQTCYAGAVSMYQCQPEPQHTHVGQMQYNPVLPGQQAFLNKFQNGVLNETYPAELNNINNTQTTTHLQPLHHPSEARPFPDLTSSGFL
# Summary of the method: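 24 h compound exposure, 37C, HepG2-derived HG2L7.5c1 cells with DRE-responsive luciferase. Readouts: fluorescence viability, then luminescence at room temperature after 30 min.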
# [16] = qHTS assay to identify small molecule agonists of the hypoxia (HIF-1) signaling pathway - cell viability counter screen (AID 1224844; calls by dose curve; further: nearly all actives have a fitted effect of over 50% in size)
# Summary of the method: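 Cytotoxicity was measured in parallel with the HRE-driven beta-lactamase readout: after 17 hrs of compound exposure at 37C, HRE-bla ME-180 cells received CellTiter-Glo and luminescence was recorded 30 min later.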
# [17] = qHTS RealTime-Glo MT Cell Viability Assay in HEK293 cells - 16 hour (AID 1224872); further: nearly all actives have a fitted effect of over 50% in size; further: potency means the concentration at half of the fitted maximal effect
# Summary of the method: (§1)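 Nonlytic real-time viability readout: viable cells convert prosubstrate to NanoLuc substrate, giving luminescence proportional to live cell number. HEK293, 600 cells/well, compound added after 5 h, continuous culture at 37 C.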
# [18] = A CellTox Green Cytotoxicity Assay to monitor cytotoxicity in HEK293 cells - 32 hour (AID 1224881); further: nearly all actives have a fitted effect of over 40% in size; further: potency means the concentration at half of the fitted maximal effect
# Summary of the method: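 Cells (HEK293, 600/well) and dye reagent are dispensed together. After 5 h at 37 C, 23 nL compound is pinned in. Plates stay at 37 C for 40 h with fluorescence read at 0h, 8h, 16h, 24h, 32h and 40h.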
# [19] = qHTS RealTime-Glo MT Cell Viability Assay in HEK293 cells - 24 hour (AID 1224886); further: nearly all actives have a fitted effect of over 50% in size; further: potency means the concentration at half of the fitted maximal effect
# Summary of the method: as §1
# [20] = target: Cytochrome P450 3A4 (Homo sapiens) (UniProt P08684); assay: Cytochrome P450 Family 3 Subfamily A Member 4 (CYP3A4) small molecule antagonists: luciferase reporter qHTS assay (AID 1671201); further: nearly all actives have a fitted effect of over 50% in size; further: potency means the concentration at half of the fitted maximal effect
# Sequence of Cytochrome P450 3A4 (Homo sapiens) (P08684 whole entry, looked up): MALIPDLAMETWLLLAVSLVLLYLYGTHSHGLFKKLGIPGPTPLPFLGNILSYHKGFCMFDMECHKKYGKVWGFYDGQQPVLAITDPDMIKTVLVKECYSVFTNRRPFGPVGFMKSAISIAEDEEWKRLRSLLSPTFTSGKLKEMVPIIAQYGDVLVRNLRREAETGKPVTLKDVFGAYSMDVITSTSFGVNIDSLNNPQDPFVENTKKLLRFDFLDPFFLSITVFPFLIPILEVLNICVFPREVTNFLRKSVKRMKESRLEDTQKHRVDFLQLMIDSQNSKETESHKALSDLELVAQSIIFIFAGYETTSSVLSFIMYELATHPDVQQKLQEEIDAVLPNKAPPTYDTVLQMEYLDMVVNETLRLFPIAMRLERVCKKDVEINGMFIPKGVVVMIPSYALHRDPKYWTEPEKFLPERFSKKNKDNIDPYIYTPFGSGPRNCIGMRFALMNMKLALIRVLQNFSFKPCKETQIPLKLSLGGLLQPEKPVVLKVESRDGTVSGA
# Summary of the method: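 Room-temperature assay throughout: 10 min compound–enzyme/substrate preincubation, 1 h reaction after NADPH regeneration solution, 20 min detection. Luciferin formed from proluciferin substrate is quantified by luminescence.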
smiles,measurement,setting,value
CNC(=O)Oc1cc(C)c(SC)c(C)c1,Potency,[1],inactive
same,Potency,[2],inactive
same,Potency,[3],61.1 µM (active)
same,Potency,[4],inactive
same,Potency,[5],inactive
same,Potency,[6],inactive
same,outcome,[7],inactive
same,Potency,[8],54.5 µM (active)
same,Potency,[9],61.1 µM (active)
O=C(Nc1ccccc1-c1ccc(Cl)cc1)c1cccnc1Cl,outcome,[10],inactive
same,Potency,[11],inactive
same,Potency,[12],inactive
same,Potency,[13],inactive
same,Potency,[14],66.7 µM (active)
same,Potency,[2],inactive
same,Potency,[4],inactive
same,Potency,[5],inactive
same,outcome,[7],inactive
same,Potency,[9],10.3 µM (active)
c1ccc2c(c1)Sc1ccccc1N2CC1CN2CCC1CC2 (stereo not given),outcome,[10],inactive
same,Potency,[11],inactive
same,Potency,[13],inactive
same,Potency,[14],8.41 µM (active)
same,Potency,[15],inactive
same,Potency,[1],19 µM (active)
same,Potency,[2],inactive
same,Potency,[3],inactive
same,Potency,[6],21.1 µM (active)
same,Potency,[8],29.8 µM (active)
O=[N+]([O-])c1c(Cl)c(Cl)cc(Cl)c1Cl,outcome,[10],inactive
same,Potency,[11],inactive
same,Potency,[12],inactive
same,Potency,[13],inactive
same,Potency,[15],inactive
same,Potency,[2],inactive
same,Potency,[16],inactive
same,Potency,[17],inactive
same,Potency,[4],inactive
same,Potency,[18],43.6 µM (active)
same,Potency,[19],inactive
same,Potency,[5],inactive
same,Potency,[6],inactive
same,Potency,[8],inactive
same,Potency,[20],inactive
CC1COC(Cn2cncn2)(c2ccc(Oc3ccc(Cl)cc3)cc2Cl)O1 (stereo not given),Potency,[12],inactive
same,Potency,[13],inactive
same,Potency,[14],2.43 µM (active)
same,Potency,[15],inactive
same,Potency,[2],inactive
same,Potency,[16],inactive
same,Potency,[17],21.9 µM (active)
same,Potency,[18],inactive
same,Potency,[19],19.5 µM (active)
same,Potency,[5],48.6 µM (active)
same,Potency,[8],24.3 µM (active)
same,Potency,[9],61.1 µM (active)
same,Potency,[20],0.0796 µM (active)
Clc1ccccc1-c1ccccc1Cl,outcome,[10],inactive
same,Potency,[11],inactive
same,Potency,[13],inactive
same,Potency,[14],inactive
same,Potency,[4],inactive
same,Potency,[18],31.4 µM (active)
same,Potency,[5],inactive
same,Potency,[6],inactive
same,outcome,[7],inactive
same,Potency,[8],inactive
same,Potency,[20],inactive
CCCN1CCC[C@H](c2cccc(O)c2)C1,outcome,[10],inactive
same,Potency,[11],inactive
same,Potency,[12],inactive
same,Potency,[13],inactive
same,Potency,[14],inactive
same,Potency,[15],inactive
O=P(O)(O)C(Cl)(Cl)P(=O)(O)O,Potency,[11],inactive
same,Potency,[12],inactive
same,Potency,[13],inactive
same,Potency,[14],inactive
CCCCCN(C)CCC(O)(P(=O)(O)O)P(=O)(O)O,outcome,[10],inactive
same,Potency,[11],inactive
same,Potency,[13],inactive
same,Potency,[14],inactive
same,Potency,[15],inactive
CCCCc1ccc(C(=O)O)nc1,Potency,[11],inactive
same,Potency,[12],inactive
same,Potency,[13],inactive
same,Potency,[14],inactive
same,Potency,[15],inactive
C[C@]12N[C@H](Cc3ccccc31)c1ccccc12,outcome,[10],inactive
same,Potency,[11],inactive
same,Potency,[12],inactive
same,Potency,[13],inactive
same,Potency,[14],inactive
same,Potency,[15],inactive
CC(C)NC(C)Cc1ccc(I)cc1 (stereo not given),outcome,[10],inactive
same,Potency,[11],inactive
same,Potency,[12],inactive
same,Potency,[13],inactive
same,Potency,[14],13.3 µM (active)
same,Potency,[15],inactive

# Reference: PubChem BioAssay (Tox21)
